Source: PubChem BioAssay AID1159580 (chemical genetic matrix, 2015)
Where “and” joins values, the source holds several entries; their conditions need not be identical. Identical values can stand only once. Out of some 5,500 compounds screened, about 2,000 (36%) were called active. Inconclusive results (about 18%) are left out. No stated cut-off is given here; in the data, active means normalized growth mostly below about 0.91 (no sharp cut-off); inconclusive means no clear call, values can overlap the other calls; inactive means mostly above about 0.92. The list shows a part of the results.

Assay: chemical genetic growth profiling, strain panel (AID 1159580);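 further: tested at 20 µM; growth read once vehicle control cultures reached saturation at 30 °C; 1 = growth at the plate median or of vehicle wells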
Conditions: S. cerevisiae deletion strains, growth OD

Measured: normalized growth

COc1cc2c(cc1O)CCNC2C (stereo not drawn)
inactive: locus YAL021C, strain ccr4, stronger effect = lower value 1.01 | locus YAL026C, strain drs2, stronger effect = lower value 1 | locus YAL030W, strain snc1, stronger effect = lower value 0.993 | locus YBL061C, strain skt5, stronger effect = lower value 1 | locus YBR009C, strain hhf1, stronger effect = lower value 1 | locus YBR021W, strain FUR4, stronger effect = lower value 1.01 | locus YBR023C, strain chs3, stronger effect = lower value 0.999 | locus YBR171W, strain sec66, stronger effect = lower value 0.982 | locus YBR229C, strain ROT2, stronger effect = lower value 0.993 | locus YBR231C, strain swc5, stronger effect = lower value 0.984 | locus YBR279W, strain paf1, stronger effect = lower value 0.996 | locus YCL011C, strain gbp2, stronger effect = lower value 0.992 | locus YCL016C, strain dcc1, stronger effect = lower value 1.01 | locus YCL029C, strain bik1, stronger effect = lower value 0.968 | locus YCL061C, strain MRC1, stronger effect = lower value 0.989 | locus YCL069W, strain vba3, stronger effect = lower value 0.996 | locus YCR088W, strain abp1, stronger effect = lower value 0.975 | locus YDL005C, strain med2, stronger effect = lower value 0.978 | locus YDL035C, strain GPR1, stronger effect = lower value 1.03 | locus YDL040C, strain nat1, stronger effect = lower value 0.991 | locus YDL074C, strain BRE1, stronger effect = lower value 1 | locus YDL101C, strain DUN1, stronger effect = lower value 0.989 | locus YDL134C, strain PPH21, stronger effect = lower value 1 | locus YDL185W, strain tfp1, stronger effect = lower value 0.981 | locus YDL192W, strain arf1, stronger effect = lower value 0.976 | locus YDR001C, strain nth1, stronger effect = lower value 0.999 | locus YDR069C, strain doa4, stronger effect = lower value 0.975 | locus YDR101C, strain arx1, stronger effect = lower value 0.963 | locus YDR137W, strain rgp1, stronger effect = lower value 0.99 | locus YDR150W, strain NUM1, stronger effect = lower value 0.996 | locus YDR159W, strain sac3, stronger effect = lower value 1.01 | locus YDR162C, strain NBP2, stronger effect = lower value 1.01 | locus YDR195W, strain ref2 0.94 | locus YDR297W, strain sur2, stronger effect = lower value 0.993 | locus YDR318W, strain mcm21, stronger effect = lower value 0.982 | locus YDR334W, strain swr1, stronger effect = lower value 0.99 | locus YDR335W, strain msn5, stronger effect = lower value 0.983 | locus YDR388W, stronger effect = lower value 0.98 | locus YDR392W, strain spt3, stronger effect = lower value 1.03 | locus YDR502C, strain sam2, stronger effect = lower value 0.982 | locus YEL003W, strain gim4, stronger effect = lower value 0.999 | locus YEL037C, strain rad23, stronger effect = lower value 1 | locus YEL061C, strain CIN8 (second series), stronger effect = lower value 0.99 | locus YEL061C, strain CIN8, stronger effect = lower value 0.996 | locus YER015W, strain faa2, stronger effect = lower value 0.995 | locus YER016W, strain bim1, stronger effect = lower value 1.01 | locus YER110C, stronger effect = lower value 0.965 | locus YER111C, strain swi4, stronger effect = lower value 0.975 | locus YER155C, strain BEM2 (second series), stronger effect = lower value 0.94 | locus YER155C, strain BEM2, stronger effect = lower value 0.98 | locus YER167W, strain BCK2, stronger effect = lower value 1.01 | locus YFR010W, strain ubp6, stronger effect = lower value 0.978 | locus YGL078C, strain dbp3, stronger effect = lower value 0.984 | locus YGL086W, strain mad1, stronger effect = lower value 0.968 | locus YGL167C, strain pmr1, stronger effect = lower value 0.993 | locus YGL173C, strain kem1, stronger effect = lower value 1 | locus YGL227W, strain vid30, stronger effect = lower value 0.993 | locus YGL240W, strain doc1, stronger effect = lower value 0.971 | locus YGL248W, strain PDE1, stronger effect = lower value 0.988 | locus YGL253W, strain hxk2, stronger effect = lower value 1 | locus YGR135W, strain pre9, stronger effect = lower value 0.977 | locus YGR252W, strain gcn5, stronger effect = lower value 0.983 | locus YHR013C, strain ard1, stronger effect = lower value 0.99 | locus YHR027C, strain rpn1, stronger effect = lower value 1 | locus YHR030C, strain SLT2, stronger effect = lower value 0.993 and 1.05 | locus YHR079C, strain IRE1 (second series), stronger effect = lower value 0.979 | locus YHR079C, strain IRE1, stronger effect = lower value 1.05 | locus YHR094C, strain hxt1, stronger effect = lower value 0.971 | locus YHR129C, strain ARP1, stronger effect = lower value 0.992 | locus YHR142W, strain chs7, stronger effect = lower value 1.01 | locus YHR200W, strain rpn10, stronger effect = lower value 1 | locus YIL066C, strain RNR3, stronger effect = lower value 1.01 | locus YIL073C, strain SPO22, stronger effect = lower value 0.963 | locus YIL125W, strain kgd1, stronger effect = lower value 0.981 | locus YIR030C, strain dcg1, stronger effect = lower value 0.978 | locus YJL092W, strain hpr5, stronger effect = lower value 0.991 | locus YJL095W, strain BCK1 (second series), stronger effect = lower value 0.978 | locus YJL095W, strain BCK1, stronger effect = lower value 0.984 and 1.01 | locus YJL115W, strain asf1, stronger effect = lower value 0.988 | locus YJL129C, strain trk1, stronger effect = lower value 0.99 | locus YJL134W, strain LCB3, stronger effect = lower value 0.995 | locus YJL154C, strain vps35, stronger effect = lower value 0.994 | locus YJL164C, strain tpk1, stronger effect = lower value 1 | locus YJL166W, strain qcr8, stronger effect = lower value 0.987 | locus YJL168C, strain set2, stronger effect = lower value 0.973 | locus YJL187C, strain SWE1 (second series), stronger effect = lower value 0.992 | locus YJR043C, strain POL32, stronger effect = lower value 1.05 | locus YJR066W, strain TOR1, stronger effect = lower value 0.982 | locus YKL009W, strain mrt4, stronger effect = lower value 0.961 | locus YKL068W, stronger effect = lower value 0.987 | locus YKL085W, strain MDH1 (second series), stronger effect = lower value 0.982 | locus YKL085W, strain MDH1, stronger effect = lower value 0.982 | locus YKL160W, strain elf1, stronger effect = lower value 0.994 | locus YKR001C, strain vps1, stronger effect = lower value 0.958 | locus YKR026C, strain gcn3, stronger effect = lower value 0.989 | locus YKR091W, strain srl3, stronger effect = lower value 0.991 | locus YLL001W, strain dnm1, stronger effect = lower value 0.982 | locus YLL026W, stronger effect = lower value 0.987 | locus YLL041C, strain sdh2, stronger effect = lower value 0.992 | locus YLR027C, strain aat2, stronger effect = lower value 0.98 | locus YLR039C, strain RIC1, stronger effect = lower value 1.02 | locus YLR058C, strain SHM2, stronger effect = lower value 0.995 | locus YLR102C, strain apc9, stronger effect = lower value 0.974 | locus YLR113W, strain HOG1, stronger effect = lower value 0.977 | locus YLR221C, strain rsa3, stronger effect = lower value 0.996 | locus YLR258W, strain gsy2, stronger effect = lower value 0.998 | locus YLR262C, strain YPT6 (second series), stronger effect = lower value 0.994 | locus YLR262C, strain YPT6, stronger effect = lower value 1.05 | locus YLR268W, strain sec22, stronger effect = lower value 0.965 | locus YLR320W, strain mms22, stronger effect = lower value 0.994 | locus YLR330W, strain CHS5, stronger effect = lower value 1 | locus YLR342W, strain FKS1 (second series), stronger effect = lower value 1.03 | locus YLR342W, strain FKS1, stronger effect = lower value 0.987 | locus YLR357W, strain rsc2, stronger effect = lower value 0.979 | locus YLR370C, strain arc18, stronger effect = lower value 0.988 | locus YLR371W, strain rom2, stronger effect = lower value 0.967 | locus YLR384C, strain iki3, stronger effect = lower value 0.985 | locus YLR418C, strain cdc73, stronger effect = lower value 0.973 | locus YML016C, strain PPZ1, stronger effect = lower value 0.991 | locus YML032C, strain rad52, stronger effect = lower value 0.99 | locus YML120C, strain ndi1, stronger effect = lower value 0.991 | locus YML124C, strain tub3, stronger effect = lower value 0.984 | locus YMR058W, strain fet3, stronger effect = lower value 0.991 | locus YMR078C, strain ctf18, stronger effect = lower value 0.977 | locus YMR125W, strain sto1, stronger effect = lower value 1 | locus YMR129W, stronger effect = lower value 0.996 | locus YMR205C, strain PFK2, stronger effect = lower value 0.991 | locus YMR223W, strain ubp8, stronger effect = lower value 0.985 | locus YMR231W, strain pep5, stronger effect = lower value 0.984 | locus YMR307W, strain GAS1, stronger effect = lower value 1.08 | locus YNL067W, strain RPL9B, stronger effect = lower value 0.988 | locus YNL071W, strain lat1, stronger effect = lower value 0.988 | locus YNL128W, strain TEP1, stronger effect = lower value 0.992 | locus YNL153C, strain GIM3, stronger effect = lower value 0.988 | locus YNL183C, strain NPR1, stronger effect = lower value 0.974 | locus YNL209W, strain ssb2, stronger effect = lower value 0.997 | locus YNL233W, strain BNI4, stronger effect = lower value 0.982 | locus YNL248C, strain rpa49, stronger effect = lower value 0.997 | locus YNL250W, strain rad50, stronger effect = lower value 0.99 | locus YNL271C, strain bni1, stronger effect = lower value 0.975 | locus YNL298W, strain CLA4, stronger effect = lower value 0.989 | locus YNL307C, strain MCK1, stronger effect = lower value 0.969 | locus YNL322C, strain KRE1 (second series), stronger effect = lower value 0.98 | locus YNR049C, strain mso1, stronger effect = lower value 0.987 | locus YNR052C, strain pop2, stronger effect = lower value 0.973 | locus YOL012C, strain htz1 0.945 | locus YOL147C, strain pex11, stronger effect = lower value 0.979 | locus YOR001W, strain rrp6, stronger effect = lower value 0.958 | locus YOR061W, strain CKA2, stronger effect = lower value 0.997 | locus YOR069W, strain VPS5, stronger effect = lower value 0.987 | locus YOR070C, strain gyp1, stronger effect = lower value 0.999 | locus YOR080W, strain dia2, stronger effect = lower value 0.987 | locus YOR083W, strain WHI5, stronger effect = lower value 0.988 | locus YOR106W, strain vam3, stronger effect = lower value 0.989 | locus YOR136W, strain idh2, stronger effect = lower value 0.964 | locus YOR144C, strain elg1, stronger effect = lower value 0.983 | locus YOR184W, strain ser1, stronger effect = lower value 0.988 | locus YOR231W, strain MKK1, stronger effect = lower value 1 | locus YOR265W, strain rbl2, stronger effect = lower value 0.984 | locus YOR270C, strain vph1, stronger effect = lower value 1.02 | locus YOR290C, strain snf2, stronger effect = lower value 0.999 | locus YOR316C, strain cot1, stronger effect = lower value 0.981 | locus YPL051W, strain arl3, stronger effect = lower value 0.985 | locus YPL055C, strain LGE1, stronger effect = lower value 1 | locus YPL078C, strain atp4, stronger effect = lower value 0.989 | locus YPL106C, strain sse1, stronger effect = lower value 0.991 | locus YPL240C, strain hsp82, stronger effect = lower value 1 | locus YPL256C, strain CLN2, stronger effect = lower value 1.06 | locus YPR119W, strain clb2, stronger effect = lower value 0.978 | locus YPR141C, strain kar3, stronger effect = lower value 0.968 | locus YPR163C, strain tif3, stronger effect = lower value 0.979 | locus YPR167C, strain met16, stronger effect = lower value 0.974 | strain wtn01, stronger effect = lower value 0.952
